Drawing on PubChem BioAssay, this text covers composite z-score and z-score for six compounds.

Calls of active or inactive are those of the source.

Experiment [1] relates to Plasmodium falciparum Sir2 (PF13_0152, Sir2A). The experiment can be described thus: pfSir2 binders on small-molecule microarrays, primary screen, biochemical, small-molecule microarray, 635 nm fluorescence (AID 1098).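 Note: score merges spot fluorescence intensity with its signal-to-noise ratio.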 The note with it: small-molecule microarray binding, fluorescence 635 nm; higher = more signal.
Experiment [2] is described as follows: small-molecule microarray binders of probe aDKK1, primary screen, biochemical, biotinylated probe, 635/667 nm fluorescence (AID 1099).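 Note: score merges 667nm spot fluorescence with signal to noise across triplicate slides.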 The conditions noted are these: higher = more signal.
A short description of experiment [3]: small-molecule microarray binders of probe aCHRDL2, primary screen, biochemical, biotinylated probe, 635/667 nm fluorescence (AID 1100). The conditions noted are these: higher = more signal.
Experiment [4] is described as follows: splicing luciferase reporter signal modulators, primary screen, spliceosome inhibition project, cell-based, HEK293, splice +/- reporter (AID 1101).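 Note: HEK293 cells carrying a splicing-competent luciferase reporter gene; test concentration not given here.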 The conditions noted are these: luminescence, 24 h, higher = more signal, called active from +8 up or from −8 down.
Experiment [5] deals with Fibroblast growth factor 10 (Homo sapiens) (UniProt O15520). The experiment can be described thus: FGF10 binders on small-molecule microarrays, primary screen, biochemical, small-molecule microarray, 635 nm fluorescence (AID 1102). The conditions noted are these: FGF10 binding, fluorescence 635 nm, higher = more signal.
Sequence of Fibroblast growth factor 10 (Homo sapiens) (O15520 whole entry, looked up): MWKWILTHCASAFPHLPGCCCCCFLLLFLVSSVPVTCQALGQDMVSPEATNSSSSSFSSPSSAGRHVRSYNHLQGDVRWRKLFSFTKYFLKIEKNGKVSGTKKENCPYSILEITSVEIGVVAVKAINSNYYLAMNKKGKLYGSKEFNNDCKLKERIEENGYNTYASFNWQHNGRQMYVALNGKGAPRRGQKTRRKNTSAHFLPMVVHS
The subject of experiment [6] is glycogen synthase kinase-3 (GSK3A per assay name; protocol says GSK3B). The experiment can be described thus: GSK3 binders on small-molecule microarrays, primary screen, biochemical, small-molecule microarray, 635 nm fluorescence, GSK3A (AID 1103). Note: the record names both GSK3A and GSK3B. The note with it: small-molecule microarray binding, fluorescence 635 nm; higher = more signal.
For experiment [7], the target named is Epidermal growth factor receptor (Homo sapiens) (UniProt P00533). In words: EGFR binders on small-molecule microarrays, primary screen, biochemical, small-molecule microarray, 635 nm fluorescence (AID 1104).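 Note: score merges 667 nm emission intensity with spot signal to noise over triplicate slides.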 The conditions noted are these: EGFR binding, higher = more signal.
Sequence of Epidermal growth factor receptor (Homo sapiens) (P00533 whole entry, looked up): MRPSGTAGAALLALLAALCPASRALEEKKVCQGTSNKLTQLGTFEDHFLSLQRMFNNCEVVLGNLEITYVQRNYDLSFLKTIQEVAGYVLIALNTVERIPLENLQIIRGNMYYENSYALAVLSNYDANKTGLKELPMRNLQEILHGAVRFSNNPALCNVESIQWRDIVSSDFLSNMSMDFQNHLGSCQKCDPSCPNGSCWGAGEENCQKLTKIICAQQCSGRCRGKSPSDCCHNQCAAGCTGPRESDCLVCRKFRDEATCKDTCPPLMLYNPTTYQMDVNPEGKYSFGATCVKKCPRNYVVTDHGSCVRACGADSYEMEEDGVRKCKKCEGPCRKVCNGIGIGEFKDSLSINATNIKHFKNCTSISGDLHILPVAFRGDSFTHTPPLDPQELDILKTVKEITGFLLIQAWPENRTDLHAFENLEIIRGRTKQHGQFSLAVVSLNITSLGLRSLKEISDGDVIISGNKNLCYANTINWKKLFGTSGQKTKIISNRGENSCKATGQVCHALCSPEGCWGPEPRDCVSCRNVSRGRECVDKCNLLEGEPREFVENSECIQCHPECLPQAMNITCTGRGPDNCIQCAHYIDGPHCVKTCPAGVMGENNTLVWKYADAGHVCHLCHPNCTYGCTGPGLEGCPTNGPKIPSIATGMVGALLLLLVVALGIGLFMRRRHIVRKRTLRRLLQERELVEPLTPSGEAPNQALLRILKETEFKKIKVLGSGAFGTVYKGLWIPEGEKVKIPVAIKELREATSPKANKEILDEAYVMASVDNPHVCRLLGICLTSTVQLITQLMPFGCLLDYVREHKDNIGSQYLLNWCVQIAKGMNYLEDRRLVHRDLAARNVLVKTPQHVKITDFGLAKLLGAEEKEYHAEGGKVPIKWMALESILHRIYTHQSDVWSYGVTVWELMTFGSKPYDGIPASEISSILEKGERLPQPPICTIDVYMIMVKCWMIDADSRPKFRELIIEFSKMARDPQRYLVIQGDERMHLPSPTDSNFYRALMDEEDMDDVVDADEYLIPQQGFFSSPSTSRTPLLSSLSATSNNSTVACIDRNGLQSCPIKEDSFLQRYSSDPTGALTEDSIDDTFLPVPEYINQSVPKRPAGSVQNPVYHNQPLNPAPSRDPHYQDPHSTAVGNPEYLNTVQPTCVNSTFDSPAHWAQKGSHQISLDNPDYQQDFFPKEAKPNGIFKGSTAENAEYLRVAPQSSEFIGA
The target of experiment [8] is Follistatin-related protein 3 (Homo sapiens) (UniProt O95633). In words: FSTL3 binders on small-molecule microarrays, primary screen, biochemical, small-molecule microarray, 635 nm fluorescence (AID 1105).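 Note: score merges emission near 667 nm and signal to noise per printed spot across three slides.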 The conditions noted are these: FSTL3 binding, higher = more signal.
Sequence of Follistatin-related protein 3 (Homo sapiens) (O95633 whole entry, looked up): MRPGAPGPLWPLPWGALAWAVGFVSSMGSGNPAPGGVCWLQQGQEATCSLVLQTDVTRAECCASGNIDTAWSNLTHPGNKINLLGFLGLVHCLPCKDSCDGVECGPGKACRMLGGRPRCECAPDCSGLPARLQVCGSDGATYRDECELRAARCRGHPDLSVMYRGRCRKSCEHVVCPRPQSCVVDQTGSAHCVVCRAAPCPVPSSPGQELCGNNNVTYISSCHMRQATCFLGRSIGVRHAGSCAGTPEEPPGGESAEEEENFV
Experiment [9] deals with Dickkopf-related protein 1 (Homo sapiens) (UniProt O94907). The experiment can be described thus: DKK1 binders on small-molecule microarrays, primary screen, biochemical, small-molecule microarray, 635 nm fluorescence scan (AID 1106).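 Note: score merges emission near 667 nm with signal to noise over three replicate slides.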 The note with it: DKK1 binding, higher = more signal.
Sequence of Dickkopf-related protein 1 (Homo sapiens) (O94907 whole entry, looked up): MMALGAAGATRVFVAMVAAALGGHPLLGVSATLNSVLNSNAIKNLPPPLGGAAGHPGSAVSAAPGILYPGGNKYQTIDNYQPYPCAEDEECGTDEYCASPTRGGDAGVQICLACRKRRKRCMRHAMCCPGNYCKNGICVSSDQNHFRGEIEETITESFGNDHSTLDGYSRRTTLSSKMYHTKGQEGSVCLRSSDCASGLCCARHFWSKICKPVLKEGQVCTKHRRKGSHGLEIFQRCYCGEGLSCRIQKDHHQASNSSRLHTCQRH
Experiment [10] deals with Inhibin beta A chain (activin A). The experiment can be described thus: INHBA (activin A) binders on microarrays, primary screen, biochemical, small-molecule microarray, 635 nm fluorescence scan (AID 1107).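 Note: mouse activin A protein probed at 4.33 µg/mL on printed slides; score merges bound-protein fluorescence near 667 nm with spot signal-to-noise.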 The note with it: small-molecule microarray binding, higher = more signal.
The test system of experiment [11] is Human papillomavirus type 1a protein E7 (residues 44-93). In words: HPV1a E7 fragment binders on microarrays, primary screen, biochemical, small-molecule microarray, residues 44-93, 635 nm fluorescence (AID 1108).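 Note: E7 fragment applied at 1 µg/mL in TBST for 1 h at 4 C; score combines spot fluorescence with its signal to noise ratio.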 The conditions noted are these: small-molecule microarray binding, fluorescence 635 nm; higher = more signal.
Experiment [12] is described as follows: modulators of HCV replicon luciferase signal, primary screen, HCV replication inhibitor project, Huh7 cells, luciferase reporter (AID 1109).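 Note: huh7 hepatoma cells harbouring a luciferase neomycin HCV replicon reporter; luciferase luminescence as measure of HCV replicon replication; test concentration not given here.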 The conditions noted are these: 48 h, higher = more signal.
Experiment [13] addresses Left-right determination factor 2 (Homo sapiens) (UniProt O00292). The experiment can be described thus: LEFTY2 binders on small-molecule microarrays, primary screen, biochemical, small-molecule microarray, 635 nm fluorescence scan (AID 1110). The note with it: LEFTY2 binding, higher = more signal.
Experiment [14] concerns the target Calmodulin-1 (Homo sapiens) (UniProt P0DP23). In words: CALM1 binders on microarrays, EGTA buffer, profiling panel, biochemical, small-molecule microarray, Cy5-labelled CALM1 (AID 1111).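 Note: labelled calmodulin applied in Tris saline Tween buffer holding calcium plus EGTA and DTT.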 The note with it: Cy5-CALM1 binding fluorescence, higher = more signal.
The target is the same in experiment [15]. The experiment can be described thus: calcium-bound CALM1 binders on microarrays, profiling panel, artefact control for SMM control-protein annotation, biochemical, small-molecule microarray, Cy5-labelled CALM1, plus calcium (AID 1112).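 Note: score merges spot fluorescence with signal to noise from triplicate slides.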 The conditions noted are these: Cy5-CALM1 binding fluorescence, higher = more signal.
Experiment [16] can be described thus: small-molecule microarray binders of probe aWnt5a, primary screen, biochemical, biotinylated probe, 635/667 nm fluorescence (AID 1113).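 Note: score merges 667 nm fluorescence intensity with signal-to-noise per printed feature.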 The note with it: higher = more signal.
Experiment [17] in a line: small-molecule microarray binders of probe aShh, primary screen, biochemical, biotinylated probe, 635/667 nm fluorescence (AID 1114).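 Note: probe is biotin-labelled aShh protein from a stem cell growth factor screen; measures binding of labelled protein to compounds printed on the slide; score merges feature fluorescence at 667 nm with signal-to-noise.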 The conditions noted are these: higher = more signal.
A short description of experiment [18]: small-molecule microarray binders of probe aNog, primary screen, biochemical, biotinylated probe, 635/667 nm fluorescence (AID 1115).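 Note: probe is biotinylated aNog protein used at 0.15 µg/mL for 1 h at 4 C; z-score combines 667 nm fluorescence of each spot with its signal to noise.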 The note with it: higher = more signal.
Experiment [19] concerns the target Torsin-1A-interacting protein 1 (Homo sapiens) (UniProt Q5JTV8). The experiment can be described thus: LAP1 binders from COS7 cell lysate, primary screen, small-molecule microarray, 635/667 nm fluorescence (AID 1116). The conditions noted are these: COS7-hLAP1 lysate binding, 635 nm fluorescence, higher = more signal.
Experiment [20] has as its target Alpha-bungarotoxin (Bungarus multicinctus) (UniProt P60615). In words: alpha-bungarotoxin binders on microarray, profiling panel, artefact control for SMM control protein annotation, biochemical, small-molecule microarray, Alexa647 label, 635/667 nm fluorescence (AID 1117). The conditions noted are these: alpha-BTX-A647 binding fluorescence, higher = more signal.

Sequence of Left-right determination factor 2 (Homo sapiens) (O00292 whole entry, looked up): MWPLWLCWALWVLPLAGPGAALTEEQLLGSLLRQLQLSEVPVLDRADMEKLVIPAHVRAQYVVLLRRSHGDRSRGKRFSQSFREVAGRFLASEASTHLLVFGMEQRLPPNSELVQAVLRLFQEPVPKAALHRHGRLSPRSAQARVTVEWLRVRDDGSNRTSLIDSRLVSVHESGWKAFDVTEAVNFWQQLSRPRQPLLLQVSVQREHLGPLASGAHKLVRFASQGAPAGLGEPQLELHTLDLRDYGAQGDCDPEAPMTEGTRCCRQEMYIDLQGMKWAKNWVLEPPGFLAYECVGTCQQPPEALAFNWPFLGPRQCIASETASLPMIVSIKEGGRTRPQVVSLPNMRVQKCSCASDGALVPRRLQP
Sequence of Torsin-1A-interacting protein 1 (Homo sapiens) (Q5JTV8 whole entry, looked up): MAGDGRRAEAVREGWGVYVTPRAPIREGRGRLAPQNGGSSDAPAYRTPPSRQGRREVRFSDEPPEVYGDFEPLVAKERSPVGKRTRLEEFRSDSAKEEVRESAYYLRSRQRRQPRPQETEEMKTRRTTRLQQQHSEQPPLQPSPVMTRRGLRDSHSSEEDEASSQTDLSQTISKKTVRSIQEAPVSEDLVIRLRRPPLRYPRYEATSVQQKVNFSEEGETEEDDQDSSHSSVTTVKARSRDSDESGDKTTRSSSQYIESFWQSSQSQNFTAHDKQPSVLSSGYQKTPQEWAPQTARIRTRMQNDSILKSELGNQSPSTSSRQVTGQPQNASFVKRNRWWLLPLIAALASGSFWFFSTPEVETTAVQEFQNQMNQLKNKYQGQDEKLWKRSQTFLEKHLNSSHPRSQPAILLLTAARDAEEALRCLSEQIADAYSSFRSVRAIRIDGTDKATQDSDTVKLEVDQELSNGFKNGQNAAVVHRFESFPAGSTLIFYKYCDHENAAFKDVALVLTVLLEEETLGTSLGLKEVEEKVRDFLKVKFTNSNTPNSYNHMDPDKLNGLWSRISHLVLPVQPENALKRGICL
Sequence of Alpha-bungarotoxin (Bungarus multicinctus) (P60615 whole entry, looked up): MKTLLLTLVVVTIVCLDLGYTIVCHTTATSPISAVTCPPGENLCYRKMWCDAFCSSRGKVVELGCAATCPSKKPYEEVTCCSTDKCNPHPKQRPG

With `CO[C@@H](C(C)C)[C@@H](C)C1OC(=O)CC1O` (stereo not given in full), the composite z-score is -0.595 in experiment [1]; -0.148 in [2]; -0.0917 in experiment [3]; -0.114 in experiment [5]; -0.051 in experiment [6]; -0.57 in [7]. For the same compound, the composite z-score was -0.552 in experiment [8]; -0.166 in experiment [9]; 0.253 in experiment [10]; -0.175 in experiment [11]; 0.0752 in experiment [13]; -0.32 in [14]. Further, the composite z-score is 0.192 in experiment [15]; -0.232 in experiment [16]; -0.171 in [17]; -0.478 in [18]; -0.214 in experiment [19]; -0.427 in experiment [20]. Moreover, the z-score in [4] was 0.94 (inactive); in [12] it was 0.975.

With `CON(C)C(=O)c1nnc2c(n1)[nH]c1ccccc12`, the composite z-score in experiment [1] is 0.214; in experiment [2] it was 0.256; in [3], -0.0786; in [5], 0.692; in experiment [6], 0.217; in [7], 0.319. Also, the composite z-score is 0.651 in [8]; 0.377 in experiment [9]; 0.221 in [10]; -0.186 in experiment [11]; 0.414 in [13]; -0.15 in experiment [14]. For the same compound, the composite z-score was -0.229 in [15]; -0.148 in experiment [16]; -0.23 in experiment [17]; -0.33 in experiment [18]; 2.14 in [19]; 0.573 in [20]. The z-score in experiment [4] was -0.562 (inactive); in experiment [12], 2.27.

Consider `CC(C)[C@@H](OCc1ccccc1)[C@H](C)C=NO[C@@H](C)c1cn([C@H](CO)Cc2ccccc2)nn1`, for which the composite z-score in experiment [1] is 0.38; in experiment [2] it was -0.215; in experiment [3], -0.357; in [5], -0.045; in experiment [6], 0.148; in [7], -0.0006. In addition, the composite z-score was 0.105 in experiment [8]; -0.477 in [9]; -0.245 in [10]; 0.402 in [11]; 0.277 in [13]; -0.38 in experiment [14]. The composite z-score in experiment [15] is -0.281; in [16], -0.135; in experiment [17], -0.273; in experiment [18] it was 0.0715; in experiment [19] it was 0.217; in [20], -0.0804. Further, the z-score was 0.357 (inactive) in experiment [4] and -1.87 in [12].

With `COc1cccc([C@H]2Oc3ccc(OC)cc3C(=NOCC[C@@H]3C=C[C@H](OC(C)=O)[C@@H](COC(C)=O)O3)[C@@H]2O)c1`, the composite z-score in experiment [1] is 1.21; in experiment [2] it was 0.0266; in [3], -0.153; in experiment [5], 0.696; in experiment [6], 0.321; in experiment [7], 0.274. Besides, the composite z-score was 0.795 in experiment [8]; 0.718 in experiment [9]; 0.842 in experiment [10]; 0.687 in [11]; 0.492 in experiment [13]; -0.547 in experiment [14]. Besides, the composite z-score was -0.314 in experiment [15]; -0.0865 in [16]; -0.0553 in [17]; 0.197 in [18]; 0.786 in experiment [19]; 0.635 in [20]. Further, the z-score in [4] was -0.019 (inactive); in experiment [12], -0.544.

Take `CC(C)(C)N1C(=O)[C@H]2[C@H]3[C@H](O)[C@H](O)CC(=NOC[C@@H](O)COCc4ccco4)[C@@H]3CC[C@H]2C1=O`: the composite z-score in experiment [1] was 0.34; in [2], 0.774; in [3], 0.588; in experiment [5], 0.249; in experiment [6], -0.332; in [7] it was -0.144. For the same compound, the composite z-score in experiment [8] is -0.248; in experiment [9] it was -0.272; in experiment [10] it was 0.426; in [11], -0.266; in experiment [13] it was 0.0349; in experiment [14], -0.235. The composite z-score in [15] was 0.314; in experiment [16] it was -0.0685; in experiment [17], -0.16; in experiment [18], -0.0733; in [19], 1.45; in experiment [20], 1.65. In addition, the z-score in experiment [4] was 0.369 (inactive); in experiment [12], -0.287.

With `CON=C(C)CCC(=O)OC[C@H]1O[C@H](C#Cc2ccccc2)C=C[C@@H]1Oc1ccc(C)cc1`, the composite z-score was 0.699 in [1]; 0.0281 in experiment [2]; -0.22 in [3]; 0.19 in [5]; -0.252 in experiment [6]; 0.252 in experiment [7]. For the same compound, the composite z-score in [8] was 0.407; in experiment [9], 0.572; in experiment [10], 0.719; in experiment [11], 0.247; in [13], 0.395; in [14], -0.118. Further, the composite z-score in experiment [15] was -0.545; in experiment [16], -0.0924; in [17], -0.0709; in experiment [18], 0.0369; in [19], 0.571; in [20] it was 0.35. The z-score was 0.825 (inactive) in [4] and -3.53 in experiment [12].
